Assay results as given in PubChem BioAssay (NCI).
About 79,000 compounds went through this panel and 15% of them were active in at least one assay; those are over-represented in the sample as a whole. Active and inactive are the calls of the source. No stated cut-off is given here; in the data, active means growth inhibition above about 70%; inactive means the rest.

What was measured:
[1] = NCI Yeast Anticancer Drug Screen. Data for the rad52 strain (AID 147);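 further: 0% = growth of vehicle-treated control cultures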; details: S. cerevisiae rad52 mutant growth inhibition, stronger effect = higher value
How it was run: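 Read-out: growth inhibition versus vehicle-treated controls. Cells were a DNA repair-deficient yeast strain treated with compounds.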

[2] = NCI Yeast Anticancer Drug Screen. Data for the wt1 strain (AID 149);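 further: 0% = growth of vehicle-treated wt1 cultures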; details: S. cerevisiae wt1 strain (SPY 50644) growth inhibition, stronger effect = higher value
How it was run: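 Readout: yeast growth inhibition, normalised to vehicle controls, in the wt1 strain exposed to test compounds.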

[3] = NCI Yeast Anticancer Drug Screen. Data for the rad50EPP+ strain (AID 151);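 further: 0% = growth of vehicle-treated control cultures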; details: S. cerevisiae rad50 mutant strain, stronger effect = higher value
How it was run: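 Growth inhibition read against vehicle controls in rad50EPP+ yeast, a strain altered in DNA damage repair, after compound exposure.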

[4] = NCI Yeast Anticancer Drug Screen. Data for the mgt1 strain (AID 153); details: S. cerevisiae mgt1 mutant growth inhibition, stronger effect = higher value
How it was run: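 mgt1 yeast grown with test compound; read-out is growth inhibition versus vehicle-treated cultures.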

[5] = NCI Yeast Anticancer Drug Screen. Data for the rad50 strain (AID 155);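 further: 0% = growth of vehicle-only cultures of the same strain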; details: S. cerevisiae rad50 strain growth inhibition, stronger effect = higher value
How it was run: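 Compounds were tested on a yeast strain with an engineered DNA damage repair alteration; the reported value is growth inhibition normalised to vehicle treatment.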

[6] = NCI Yeast Anticancer Drug Screen. Data for the mec2-1 strain (AID 157); details: S. cerevisiae mec2-1 strain, stronger effect = higher value
How it was run: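 Yeast mec2-1 mutant treated with compound. Readout: growth inhibition vs vehicle controls.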

[7] = NCI Yeast Anticancer Drug Screen. Data for the rad14 strain (AID 159);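 further: 0% = growth of vehicle-treated control cultures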; details: S. cerevisiae rad14 strain growth inhibition, stronger effect = higher value
How it was run: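 Compound-treated yeast with a defined DNA-repair lesion; growth inhibition normalised to vehicle-treated cultures.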

[8] = NCI Yeast Anticancer Drug Screen. Data for the sgs1 mgt1 strain (AID 161);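 further: 0% = growth of cultures given vehicle only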; details: S. cerevisiae sgs1 mgt1 strain, stronger effect = higher value
How it was run: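 Read-out: growth inhibition vs vehicle controls. Cells: mutant yeast strain deficient in DNA damage repair.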

[9] = NCI Yeast Anticancer Drug Screen. Data for the CLN2oe strain (AID 163);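 further: 0% = growth of vehicle-only control cultures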; details: S. cerevisiae CLN2oe strain, stronger effect = higher value
How it was run: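 Read-out: yeast growth inhibition, expressed relative to vehicle-only controls. The strain bears an engineered cell-cycle alteration.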

[10] = NCI Yeast Anticancer Drug Screen. Data for the cln2 rad14 strain (AID 165);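 further: 0% = growth equal to vehicle treated cultures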; details: S. cerevisiae cln2 rad14 strain, stronger effect = higher value
How it was run: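 cln2 rad14 yeast strain; compound exposure; growth inhibition read vs vehicle controls.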

[11] = NCI Yeast Anticancer Drug Screen. Data for the bub3 strain (AID 167); details: S. cerevisiae bub3 mutant strain, stronger effect = higher value
How it was run: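 Growth of a checkpoint-deficient yeast mutant is measured after compound exposure. Values represent inhibition relative to vehicle.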

[12] = NCI Yeast Anticancer Drug Screen. Data for the wt2 strain (AID 169);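 further: 0% = growth of vehicle-treated yeast cultures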; details: S. cerevisiae wt2 strain growth inhibition, stronger effect = higher value
How it was run: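 Read-out: growth inhibition versus vehicle-treated control cultures after compound exposure of the yeast strain.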

[13] = NCI Yeast Anticancer Drug Screen. Data for the sgs1 strain (AID 173);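 further: 0% = growth of vehicle-only control cultures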; details: S. cerevisiae sgs1 mutant, stronger effect = higher value
How it was run: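 Read-out: yeast growth inhibition relative to vehicle controls, following compound exposure of a strain with a defined DNA repair/cell cycle alteration.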

[14] = NCI Yeast Anticancer Drug Screen. Data for the mlh1 rad18 strain (AID 175); details: S. cerevisiae mlh1 rad18 strain growth inhibition, stronger effect = higher value
How it was run: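 Yeast w/ defined DNA-repair lesions; compound exposure; growth vs vehicle controls → % inhibition.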

[15] = NCI Yeast Anticancer Drug Screen. Data for the rad18 strain (AID 177); details: S. cerevisiae rad18 mutant growth inhibition, stronger effect = higher value
How it was run: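 Readout: growth inhibition vs vehicle controls. Cells: genetically altered yeast strain, DNA repair defect.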

[16] = at 5.0 µM (retest, dose inferred, filed as 0.5)
[17] = at 50.0 µM (retest, dose inferred, filed as 5.0)

Measured: growth inhibition

COc1ccc(C(OCC2OC(n3cnc4c(=O)n(Cc5ccccc5[N+](=O)[O-])nnc43)C(O)C2O)(c2ccccc2)c2ccc(OC)cc2)cc1 (stereo not drawn)
inactive: [1]; at 1.2 µM 12% | [1]; at 3.7 µM 16% | [1]; at 11.0 µM 18% | [1]; at 33.0 µM 19% | [1]; at 100.0 µM 15% | [2]; at 1.2 µM -18% | [2]; at 3.7 µM -11% | [2]; at 11.0 µM -2% | [2]; at 33.0 µM -4% | [2]; at 100.0 µM -2% | [3]; at 1.2 µM 8% | [3]; at 3.7 µM 8% | [3]; at 11.0 µM -5% | [3]; at 33.0 µM -7% | [3]; at 100.0 µM -15% | [4]; at 1.2 µM 9% | [4]; at 3.7 µM 5% | [4]; at 11.0 µM 20% | [4]; at 33.0 µM 25% | [4]; at 100.0 µM 20% | [5]; at 1.2 µM 22% | [5]; at 3.7 µM 24% | [5]; [16] 17% | [5]; at 11.0 µM 26% | [5]; at 33.0 µM 18% | [5]; [17] 35% | [5]; at 100.0 µM 17% | [6]; at 1.2 µM 14% | [6]; at 3.7 µM 13% | [6]; [16] 14% | [6]; at 11.0 µM 15% | [6]; at 33.0 µM 22% | [6]; [17] 33% | [6]; at 100.0 µM 9% | [7]; at 1.2 µM -23% | [7]; at 3.7 µM -22% | [7]; at 11.0 µM -25% | [7]; at 33.0 µM -28% | [7]; at 100.0 µM -31% | [8]; [16] 0% | [9]; at 1.2 µM 9% | [9]; at 3.7 µM -4% | [9]; at 11.0 µM -7% | [9]; at 33.0 µM 11% | [9]; at 100.0 µM -3% | [10]; [16] 2% | [11]; at 1.2 µM 32% | [11]; at 3.7 µM 26% | [11]; [16] 7% | [11]; at 11.0 µM 23% | [11]; at 33.0 µM 26% | [11]; at 100.0 µM 14% | [12]; at 1.2 µM 1% | [12]; at 3.7 µM -4% | [12]; at 11.0 µM 6% | [12]; at 33.0 µM 13% | [12]; at 100.0 µM 6% | [13]; at 1.2 µM -10% | [13]; at 3.7 µM -20% | [13]; at 11.0 µM -10% | [13]; at 33.0 µM -5% | [13]; at 100.0 µM 8% | [14]; [16] 21% | [14]; [17] 23% | [15]; at 1.2 µM 28% | [15]; at 3.7 µM 27% | [15]; at 11.0 µM 33% | [15]; at 33.0 µM 37% | [15]; at 100.0 µM 32%
active: [5]; at 50.0 µM 89.2% | [6]; at 50.0 µM 91.4% | [8]; [17] 97% | [8]; at 50.0 µM 91.6% | [10]; [17] 88% | [10]; at 50.0 µM 88.7% | [11]; [17] 96% | [11]; at 50.0 µM 89.4% | [14]; at 50.0 µM 89.5%
